Reference: PubChem BioAssay (NCATS)
Where “and” joins values, the source holds several entries; their conditions need not be identical. Equal values may be shown once. Inconclusive results are not listed. Calls of active or inactive are those of the source. Calls come from the whole dose curve.

Experiment: qHTS Assay for Lipid Storage Modulators (AID 1519); for activity change, negative = inhibition: % is set by controls: 0 for no effect and ±100 for the full control effect
Conditions: Drosophila S3 cells, BODIPY lipid droplet/cell ratio, laser cytometry, cells loaded with oleic acid
Text: NIH Molecular Libraries Probe Production Centers Network [MLPCN]
NIH Chemical Genomics Center [NCGC]
Assay Submitter (PI): Beller, Mathias; Max-Planck-Institut fur Biophysikalische Chemie
NCGC Assay Overview: Storing lipids as a reservoir for energy or the anabolism of elementary metabolites is a common feature of probably all cells and is conserved from bacteria to humans. The universal cellular lipid storage organelle is the so-called lipid storage droplet (LD). Although ubiquitous, LDs share a simple structure composed of a hydrophobic core that harbors the storage lipids, which is shielded by a droplet-specific phospholipid monolayer to which proteins are attached. The current model of LD biogenesis involves an incorporation of the lipid core into the membrane leaflets of the endoplasmic reticulum (ER) followed by a subsequent budding-like maturation of a LD, which ultimately pinches off. Once released, LD volume can increase by localized lipogenesis or fusion of existing droplets. Storage lipids are re-mobilized enzymatically by lipase activity. Lipase regulation in the adipocyte is heavily studied and involves multiple components including catecholamine signaling, the LD-associated proteins Perilipin and comparative gene identification-58 (CGI-58) and at least two lipases named hormone sensitive lipase (HSL) and adipocyte triglyceride lipase (ATGL). LD regulation outside of the adipocyte is poorly understood and only few components are known. However, there is an urgent need to learn more about ectopic fat depots as mislocalized storage of lipids, for example in the liver or muscle, is an eminent health problem associated with insulin resistance or the metabolic syndrome. We developed a laser-scanning cytometer assay to enable 1,536-well screening and combined the results of the small molecules screen with an RNAi database based on lipid storage.
NCGC Assay Protocol Summary:
We dispensed 4 uL of cells at 1.25 x 10^6 cells/mL into LoBase Aurora COC 1,536-well plates (black walled, clear bottom) with a bottle-valve solenoid-based dispenser (Aurora) to obtain 5,000 cells/well. Triacsin C (Sigma-Aldrich T-4540), an inhibitor of long-chain fatty acyl CoA synthetase that blocks synthesis of triglycerides, was used as a positive control for lipid under-storage. A total of 23 nL of compound solution of different concentrations were transferred to the assay plates using a Kalypsys pin tool equipped with a 1,536-pin array containing 10-nL slotted pins (FP1S10, 0.457-mm diameter, 50.8 mm long; V&P Scientific). One microliter of oleic acid (400 uM) was added, and the plate was lidded with stainless steel rubber gasket lined lids containing pinholes. […] Fluorescence was detected by excitation of the fluorophores with a 488-nm laser on an Acumen Explorer (TTP Lab Tech). The total intensity in channel 1 (500-530 nm) reflected lipid droplet accumulation. […] The ratio of the total intensity in PMT channel 1 over total intensity of channel 3 was also calculated. Percent activity was computed relative to an internal control (100% inhibited lipid droplet deposition due to the presence of 20 uM Triacsin C), which was added to 32 wells/plate.

[1] = measured here: cell count channel max response
[2] = measured here: lipid channel max response

Row | Structure (SMILES) | activity change, negative = inhibition (at 25.7 µM (top of the series)) | activity change, negative = inhibition (at 57.5 µM (top of the series)) | max response [1] | max response [2]
1 | CCCN1CCC[C@@H]2Cc3[nH]ncc3C[C@H]21 | -0.566% (inactive) | -0.922% (inactive) | -11.1% and 10.4% | -11.8% and 9.61%
2 | Fc1ccc(C(OCCN2CCN(CCCc3ccccc3)CC2)c2ccc(F)cc2)cc1 | -2.3% (inactive) |  | -18.7% | -16.6%
3 | CN1CCN(C2=Nc3cc(Cl)ccc3Nc3ccccc32)CC1 | 0.266% (inactive) |  | -21% | -18.6%
4 | CNCCCN1c2ccccc2CCc2ccccc21 | -4.5% (inactive) | 0.465% (inactive) | -2.23% and 21.3% | -6.66% and 25.9%
5 | CN(C)CCN(C)CCc1ccc(Cl)c(Cl)c1 |  | -1.09% (inactive) | 4.07% | 4.59%
6 | Cc1cc2c(C(C)C)c(O)c(O)c(C=O)c2c(O)c1-c1c(C)cc2c(C(C)C)c(O)c(O)c(C=O)c2c1O |  | -15.2% (inactive) | -14.5% | -19.7%
7 | NN=C(N)N |  | 1.91% (inactive) and 1.41% (inactive) | 12.1% and -0.681% | 15.5% and -2.91%
8 | CNCCC(Oc1ccc(C(F)(F)F)cc1)c1ccccc1 (stereo unspecified) |  | 1.75% (inactive) | -0.474% | 3.92%
9 | CN(C)C(=O)C(CCN1CCC(O)(c2ccc(Cl)cc2)CC1)(c1ccccc1)c1ccccc1 |  | -2.05% (inactive) | -1% | -2.23%
10 | Cc1ccc(S(=O)(=O)N[C@@H](CCCCN)C(=O)CCl)cc1 |  | -0.107% (inactive) | 1.11% | 0.09%
11 | CC[N+]1(C)CCCC(OC(=O)C(O)(c2ccccc2)c2ccccc2)C1 (stereo unspecified) |  | 8.59% (inactive) | 5.8% | 23.3%
12 | NCC(CC(=O)O)c1ccc(Cl)cc1 (stereo unspecified) |  | 7.61% (inactive) | 16.5% | 28.7%
13 | CN1C[C@H](CNC(=O)OCc2ccccc2)C[C@@H]2c3cccc4c3c(cn4C)C[C@H]21 |  | 1.3% (inactive) | -34% | -33%
